Records with an inconclusive call do not appear. Entries that show only a call come without a potency. Calls of active or inactive are those of the source. Calls follow the shape of the dose curve; as a rule, active = well fitted cell-killing curve with a large enough effect; inconclusive = small, poorly fitted or top-dose-only effect, or effect the other way; inactive = no such curve, though single readings can be large or run the other way.
Tests used:
[1] = Viability qHTS for spleen associated tyrosine kinase inhibitor (SYKi) naive MV4-11 cells (AID 1963823); conditions: MV4-11 AML viability, CellTiter-Glo luminescence, 72 h; series mostly up to 45 µM; also: nearly all actives have a fitted effect of over 40% in size
In short: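 Compounds were dispensed acoustically onto plates, MV4-11 cells (SYKi-naive) added at 500 per well, and plates incubated 72 hr at 37 C. CellTiter-Glo was added and luminescence measured after 10 min.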

[2] = Viability qHTS for spleen associated tyrosine kinase inhibitor (SYKi) drug resistant MV4-11 cells (AID 1963824); conditions: SYKi-resistant MV4-11 viability, CellTiter-Glo, 72 h; series mostly up to 45 µM; also: nearly all actives have a fitted effect of over 35% in size
In short: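 SYK inhibitor-resistant MV4-11 AML cells, 500 per well, added to predispensed compounds and incubated 72 hr at 37 C, 5% CO2. Viability measured by CellTiter-Glo luminescence after 10 min at room temperature.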
Potency is read from the fitted curve at half-maximal effect.

Row | Compound | Potency [1] | Potency [2]
1 | CC12CCC(C(OC3OC(COC4OCC(O)(CO)C4O)C(O)C(O)C3O)C1)C(C)(C)O2 (configuration not stated) | inactive | inactive
2 | COC(=O)[C@H](O)[C@H]1C(C)(C)[C@H](OC(=O)C(C)C)[C@@]2(O)C(=O)[C@]1(C)C1CC[C@]3(C)C(CC(=O)O[C@H]3c3ccoc3)[C@]13O[C@@H]32 (some centres not stated) | inactive | inactive
3 | O=C1N=C(O)S/C1=C\c1ccc2nccnc2c1 | 13 µM (active) | 13 µM (active)
4 | C=C[C@@](C)(O)CC/C=C(\C)C(=O)O[C@@H]1[C@@H]2O[C@]2(C)[C@H]2[C@H](O[C@@H]3O[C@H](CO)[C@@H](O)[C@H](O)[C@H]3O)OC=C[C@@]12O | inactive | inactive
5 | COc1ccc(CC(NC(C)=O)C(=O)O)cc1 (configuration not stated) | inactive | inactive
6 | O=C(O)C(O[C@@H]1O[C@H](CO[C@@H]2O[C@H](CO)[C@@H](O)[C@H](O)[C@H]2O)[C@@H](O)[C@H](O)[C@H]1O)c1ccccc1 (some centres not stated) | inactive | inactive
7 | CCC(C)C(=O)Oc1cc(C)ccc1C1(COC(=O)C(C)C)CO1 (configuration not stated) | 2.86 µM (active) | 2.02 µM (active)
8 | O=C1Nc2ccc(O)cc2O[C@H]1O[C@@H]1O[C@H](CO)[C@@H](O)[C@H](O)[C@H]1O | inactive | inactive
9 | CC(C)C(O)(CO)CCO[C@@H]1O[C@H](CO[C@H]2OC[C@](O)(CO)[C@H]2O)[C@@H](O)[C@H](O)[C@H]1O (some centres not stated) | inactive | inactive
10 | CC(C)c1ccc(NC(=O)c2cccs2)c(-c2nc3ccccc3[nH]c2=O)c1 | 8.2 µM (active) | 11.6 µM (active)
11 | C[C@@H]1C(=O)O[C@H]2CC34[C@H]5C[C@@H](C(C)(C)C)C36[C@@H](OC(=O)[C@@H]6O)O[C@@]4(C(=O)O5)[C@]21O (some centres not stated) | inactive | inactive

— PubChem BioAssay (NCATS)
